Assay outcomes deposited in PubChem by National Center for Advancing Translational Sciences (NCATS).
D2 ag-1: agonists of human D2 dopamine receptor (beta-arrestin); P14416; DiscoveRx PathHunter D2 beta-arrestin, luminescence, 90 min; 100% = 57 uM dopamine signal; activation, % (test concentration not listed); 0.084% of 360,000 active; in the data active means activation above about 40%; inconclusive means between about 15% and that limit
Target sequence (P14416 whole entry, looked up): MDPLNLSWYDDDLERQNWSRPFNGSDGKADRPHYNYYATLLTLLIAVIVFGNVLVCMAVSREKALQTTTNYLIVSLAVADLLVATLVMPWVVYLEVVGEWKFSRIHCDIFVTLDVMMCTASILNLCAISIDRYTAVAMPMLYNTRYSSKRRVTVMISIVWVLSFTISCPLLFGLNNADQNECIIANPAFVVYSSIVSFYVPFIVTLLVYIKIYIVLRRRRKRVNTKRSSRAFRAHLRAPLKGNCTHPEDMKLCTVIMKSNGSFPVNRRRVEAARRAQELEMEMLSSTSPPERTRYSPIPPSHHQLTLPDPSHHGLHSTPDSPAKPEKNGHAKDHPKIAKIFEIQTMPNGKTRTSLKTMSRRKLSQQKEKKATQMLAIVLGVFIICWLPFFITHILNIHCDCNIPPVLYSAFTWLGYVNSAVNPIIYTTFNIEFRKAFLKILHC
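Agonist mode: compounds alone added to overnight-plated D2 PathHunter cells for 90 min at 37 C, with 57 uM final dopamine (EC100) defining full response. Beta-arrestin recruitment detected by chemiluminescent reagent, read after 1 h at ambient temperature.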
D2 antag: antagonists of human D2 dopamine receptor | P14416 | HEK293 TREx D2 cells, calcium flux, dopamine EC80 | inhibition, % at 10 µM | 2% of 340,000 active; in the data active means inhibition above about 30%; inactive means below that, where a call was filed
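Overnight-induced (tetracycline, 30 C) HEK293 T-REx cells carrying force-coupled D2 receive a no-wash calcium dye, then compound, then EC80 dopamine at 180 s; signals are read kinetically throughout.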
D2 ag-2: D2 dopamine receptor (human) agonism; P14416; 0.53% of 340,000 active; HEK293 T-REx D2 cells, calcium flux agonist mode; activation, % at 2 µM;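 active means activation over 3 SD above normal in the single-dose calcium agonist read, cut at about 30% in these data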
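Calcium-flux readout, 1 cycle/sec over 180 s following compound pin transfer, in inducible HEK293 Trex D2 cells (force-coupled); dopamine controls included. Positive calcium responses during this window marked compounds as potential agonists.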
D2 PAM-1: D2 dopamine receptor (human) potentiation | HEK293 T-REx D2, calcium flux, EC20 dopamine potentiation | P14416 | potentiation, % at 10 µM | 0.34% of 340,000 active;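 active means potentiation over 3 SD above the plate norm, cut at about 30% in these data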
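Potentiation of an EC20 dopamine calcium response measured kinetically over 180 s, after a preceding 180 s compound-only read flagging agonists. Cells: inducible Hek293 Trex D2 line, 4000/well, cultured overnight at 30 C before dye loading.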
D2 PAM-2: positive allosteric modulators of human D2 dopamine receptor | AID 624464 | DiscoveRx D2 beta-arrestin cells, luminescence, 90 min; 100% = 57 uM dopamine signal | 0.23% of 360,000 active | potentiation, % (concentration not given with the values); in the data active means potentiation above about 50%; inconclusive means mostly about 30% to 49%
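PathHunter D2 cells, attached overnight at 37 deg C, received compound in DMSO plus dopamine at EC20 (50 nM final) for 90 min at 37 deg C. Beta-arrestin recruitment was read as luminescence after 1 h with detection reagent at ambient temperature.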
Hits are given with their value; i = inactive; ? = inconclusive; nt = not tested or not shown. Hits are enriched below; roughly 2.4% of the tested compounds scored in any of these assays.

SMILES	D2 ag-1	D2 antag	D2 ag-2	D2 PAM-1	D2 PAM-2
Cc1ccc(OCCSc2ncccn2)c(C)c1	i	37	i	i	i
COc1ccc(C)cc1NC(=O)Nc1cccc(OCc2cc(=O)n3ccc(C)cc3n2)c1	nt	nt	i	i	nt
O=C(CCC(=O)N1CCc2ccccc21)Nc1ccccc1	i	36	i	i	i
COc1ccc(N2C(N)=NC(N)=NC2(C)C)cc1	i	i	i	31.3	i
CCn1cc(C(=O)OCc2ccc(F)cc2)c(=O)c2ccc(C)nc21	i	i	i	35	i
O=C(c1ccco1)N1CCN(Cc2nnc(-c3ccccc3F)o2)CC1	i	i	i	35	i
CCCNC(=O)c1c(NC(=O)c2ccccc2F)sc2c1CCCCC2	nt	nt	i	i	nt
CN(C)C=NC(=O)c1cc(C(=O)c2ccccc2Cl)c[nH]1	i	46.3	i	i	i
O=C(NC1CCN(Cc2ccccc2)CC1)c1ccccc1OCc1ccccc1Cl	i	84	i	i	i
CCN(CC)CCCNC(=O)c1cc2c(-c3cccc(OC)c3)nn(C)c2s1	i	i	i	i	i
COc1ccc(S(=O)(=O)N(C)CC(=O)NCc2ccco2)cc1OC	i	33.7	i	i	i
CCNC(=S)NC1CC2CCC(C1)N2Cc1ccccc1 (configuration not stated)	i	57	i	i	i
Cc1cc(NC(=O)CSc2nc(-c3ccco3)cc(C(F)(F)F)n2)n(-c2ccccc2)n1	i	i	i	i	i
O=C(NCc1ccccc1Cl)c1ccc(Cn2c(SCc3ccccc3)nc3cccnc32)cc1	nt	nt	nt	i	nt
CN(C)c1ccc(O)c2c1CC1CC3C(N(C)C)C(=O)C(C(N)=O)=C(O)[C@@]3(O)C(=O)C1=C2O (some centres not stated)	i	nt	nt	nt	i
CCOc1ccc(CN2CCCC(CO)(Cc3ccc(F)cc3)C2)cc1 (configuration not stated)	i	68	i	i	i
Cc1ccc(C(C(=O)NC2CCCC2)N(C(=O)Cc2cccs2)c2ccc3c(c2)OCCO3)cc1 (configuration not stated)	i	48.1	i	i	i
CCN(CC(=O)Nc1ccc2c(c1)OCCO2)C(=O)COc1cc(C)ccc1Cl	i	33.2	i	i	i
Cc1cccc(C(=O)O[C@H]2[C@H](C)NS(=O)(=O)[C@H]3CC4C=C[C@]23O4)c1	i	nt	nt	nt	i
Cc1ccccc1NC(=O)c1ccc([N+](=O)[O-])o1	?	i	i	i	i
CN(C)C(CNC(=O)c1ccc(C(=O)c2ccccc2)cc1)c1ccccc1 (configuration not stated)	i	i	i	i	i
CC(=O)c1ccc(NC(=O)Cn2c3ncccc3c(=O)n2-c2ccc(C)cc2)cc1	nt	nt	i	i	nt
Cc1ccc(-c2onc3ccc(C=O)cc23)cc1	i	i	i	i	59.1
CC(=O)c1cc(Cl)ccc1OCC(=O)Nc1cccc(S(=O)(=O)N2CCCC2)c1	i	i	i	i	i
COc1ccccc1N1CCN(Cc2ccc(O)c3ncccc23)CC1	i	i	i	i	i
SMILES	D2 ag-1	D2 antag	D2 ag-2	D2 PAM-1	D2 PAM-2
Cn1nnc(NC(=S)NC(=O)c2cc(Cl)ccc2Cl)n1	i	31	i	i	i
O=C(Nc1ccccc1)c1ccc(NCCN2C(=O)CCC2=O)c([N+](=O)[O-])c1	i	59	i	i	i
Cc1ccccc1C(=O)Nc1ccc(S(=O)(=O)N2CCC(c3nc4ccccc4s3)CC2)cc1	nt	nt	nt	i	nt
Oc1ccc(N2CCN(c3ncnc4sc5c(c34)CCC5)CC2)cc1	i	i	i	i	68
COc1ccccc1NC(=O)CC12CC3CC(CC(Br)(C3)C1)C2	i	i	i	i	i
N/C(Cc1ccc([N+](=O)[O-])cc1)=N\OC(=O)c1ccc([N+](=O)[O-])cc1	42	i	i	i	61
NC(=O)c1ccsc1NC(=O)C1CCCN1S(=O)(=O)c1ccc(Cl)cc1 (configuration not stated)	i	i	i	i	i
